Screening results: PubChem, National Center for Advancing Translational Sciences (NCATS)
Compounds with a hit are over-represented: about 19% of the library has one in this group of screens.
TGFb SMAD3 inh – TGF-b pathway inhibition; Potency, µM (top dose mostly 46.1 µM), hits mostly inhibitors; HepG2 CAGA-GFP TGF-b/SMAD3 reporter, GFP fluorescence, 18 h; TGF-beta stimulated, 500 pg/mL final; hit rate 1.2% among 410,000; also: nearly all actives have a fitted effect of over 65% in size
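HEPG2 CAGA-GFP, 1000 cells/well; 2 h settle, 37 C; cpd via pin tool; TGF-b 500 pg/mL final; 18 h, 37 C; GFP imaging ex488/em500-530; %Activity normalised to -TGF-b and +DMSO controls; CRC fit, curve class.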
DT40 TDP1 no CPT – qHTS for Inhibitors of human tyrosyl-DNA phosphodiesterase 1 (TDP1): qHTS in cells in absence of CPT; DT40 Tdp1-/- hTDP1 cells, no CPT, ATP luminescence, 48 h; Potency, µM (doses to about 46.2 µM), actives largely listed as inhibitors; hit rate 15% among 420,000; also: nearly all actives have a fitted effect of over 55% in size
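Seeded 400 DT40-hTDP1 cells/well (vehicle DMSO, no 20 nM CPT); pinned compounds; ≥48 hr at 37 °C; CellTiter-Glo luminescence as viability measure.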
S-ASM inh – human S-ASM enzyme inhibition; Potency, µM (doses to about 57.5 µM), usual class: inhibitors; hit rate 0.006% among 340,000; P17405; placental ASM, HMU-PC fluorogenic substrate, 60 min
Target sequence (P17405 47-631 limits assumed): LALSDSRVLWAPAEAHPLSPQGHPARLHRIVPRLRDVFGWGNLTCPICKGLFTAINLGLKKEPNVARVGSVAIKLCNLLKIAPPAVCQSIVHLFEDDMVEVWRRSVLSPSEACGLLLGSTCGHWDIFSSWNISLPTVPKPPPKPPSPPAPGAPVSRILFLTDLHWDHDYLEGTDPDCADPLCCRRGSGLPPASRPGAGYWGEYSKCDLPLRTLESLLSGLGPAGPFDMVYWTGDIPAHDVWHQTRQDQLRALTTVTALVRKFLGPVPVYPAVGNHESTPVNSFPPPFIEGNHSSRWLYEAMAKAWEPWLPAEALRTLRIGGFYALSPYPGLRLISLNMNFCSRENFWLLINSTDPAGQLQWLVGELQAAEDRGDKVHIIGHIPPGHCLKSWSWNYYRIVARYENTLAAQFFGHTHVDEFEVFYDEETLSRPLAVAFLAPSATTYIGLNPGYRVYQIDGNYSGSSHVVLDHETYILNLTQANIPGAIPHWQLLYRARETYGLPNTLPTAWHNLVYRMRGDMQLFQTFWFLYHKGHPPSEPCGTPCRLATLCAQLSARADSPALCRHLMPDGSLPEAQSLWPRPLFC
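Fluorogenic HMU-PC substrate (9 uM final) is turned over by placental ASM in 60 min at 37 C after a 10 min compound preincubation. Reaction ended by alkaline stop (pH 10), with fluorescence read at 386/447 nm.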
TDP1 cell CPT – growth inhibition of DT40 Tdp1-/-;hTDP1 cells with camptothecin (screen for TDP1 inhibitors). AID 686979. chicken DT40 Tdp1-/-;hTDP1 cells + 20 nM CPT, ATP luminescence, 48 h. Potency, µM (series often up to 46.2 µM), hits mostly inhibitors. hit rate 12% among 420,000; also: nearly all actives have a fitted effect of over 55% in size
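Chicken DT40 Tdp1-/- cells complemented with human TDP1, 400 cells/well, exposed to compounds plus 20 nM camptothecin for at least 48 h at 37 C; viability read as ATP content by CellTiter-Glo luminescence.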
HepG2 tox – HepG2 cytotoxicity, counter-screen for TGF-b inhibitors | HepG2 CAGA-GFP viability, ATP luminescence, 18 h | Potency, µM (series often up to 46.1 µM), most hits filed as cytotoxic | hit rate 0.76% among 410,000
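CellTiter-Glo luminescence gave cytotoxicity after 18 hours at 37 degrees C. The cells were HepG2 CAGA-GFP in 1% FBS DMEM, stimulated with 500 pg/mL TGF-beta after compound addition. %Activity was normalised to no-cell wells (complete cell-killing) and DMSO (no toxicity), and curves were fitted and classified.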
IL-1B inflam inh – blocks inflammasome-driven IL-1 beta release; THP-1 LPS/ATP IL-1B secretion, AlphaLISA, 16 h; hits give low values; activity change, % at 57.5 µM; hit rate 4.7% among 360,000; in the data active = activity change below about -50%; inconclusive = mostly about -30% to -49%
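Secreted IL-1B measured by AlphaLISA bead assay after 16 h compound exposure of THP-1 cells; compounds (final up to 57.5 uM) added 1 h before LPS (250 ng/mL) and ATP (1.25 mM) stimulation; lower signal means less secretion.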
Each line names hits and unclear results; the compound was inactive in the other large screens. Unless noted, calls follow the shape of the dose curve; as a rule, active = well fitted curve in the direction sought with a large enough effect; inconclusive = small, poorly fitted or top-dose-only effect, or another doubt; inactive = no such curve, though single readings can be large; an effect the other way counts as inactive or inconclusive.

CCOc1cc(-c2noc(CCC(=O)NCCc3ccccc3)n2)ccc1OC	TGFb SMAD3 inh inconclusive
CCN(CC)CCN1C(=O)C(=O)/C(=C(/O)c2ccc3c(c2)CC(C)O3)C1c1ccc(OC)cc1 (stereo not given)	DT40 TDP1 no CPT inconclusive, TDP1 cell CPT inconclusive
Cc1ccc(Cn2c(CN3CCC(C(=O)NCc4cccnc4)CC3)cc3ccccc32)cc1	TGFb SMAD3 inh inconclusive, DT40 TDP1 no CPT inconclusive, TDP1 cell CPT inconclusive, HepG2 tox 11µM (no result: S-ASM inh, IL-1B inflam inh)
COc1ccc(S(=O)(=O)NCC2CCCN(Cc3ccc(O)cc3)C2)cc1 (stereo not given)	none
COc1ccc(C(=O)Nc2ccccc2C(=O)NCc2cccnc2)cc1OC	none
COc1ccccc1CNC(=O)c1cnc2sc(N3CCCCCC3)nn2c1=O	DT40 TDP1 no CPT 20.6µM, TDP1 cell CPT 16.4µM (no result: S-ASM inh, IL-1B inflam inh)
COc1cccc(NC(=O)C(=O)NCCCN2CCCC2=O)c1	none
CC(CNC(=O)CC[C@H]1O[C@@H](n2cnc3c(NC(=O)c4ccccc4)ncnc32)[C@H](O)[C@@H]1O)c1ccccc1 (stereo not given in full)	none (no result: S-ASM inh)
COc1ccc2c(c1)OC[C@H]1[C@H]2N2C(=O)CN(Cc3ccco3)C(=O)[C@@]2(C)[C@H]1c1ccccc1	DT40 TDP1 no CPT inconclusive, TDP1 cell CPT inconclusive
Cc1nc(NCc2ccco2)c2c3c(sc2n1)CCC3	TGFb SMAD3 inh inconclusive, DT40 TDP1 no CPT 13µM, TDP1 cell CPT 13µM, IL-1B inflam inh -80
COC(=O)c1cn(CCOc2ccccc2OC)c2ccccc12	TGFb SMAD3 inh inconclusive, DT40 TDP1 no CPT 15µM, TDP1 cell CPT 18µM
O=c1oc(/C=C/c2ccc([N+](=O)[O-])s2)nc2ccccc12	DT40 TDP1 no CPT inconclusive, TDP1 cell CPT inconclusive, IL-1B inflam inh -62.4
CCc1ccc2ncc(S(=O)(=O)c3ccc(C)c(C)c3)c(N3CCCC3)c2c1	TGFb SMAD3 inh inconclusive, DT40 TDP1 no CPT 15µM, TDP1 cell CPT 23µM
Fc1ccc(CNc2nc(-c3ccc(Cl)cc3)cc(C(F)(F)F)n2)cc1	TGFb SMAD3 inh inconclusive, DT40 TDP1 no CPT 18.4µM, TDP1 cell CPT 23.1µM (no result: S-ASM inh, IL-1B inflam inh)
CCC1(C)Cc2ccccc2-c2nc(NCCCO)n(C)c(=O)c21 (stereo not given)	DT40 TDP1 no CPT inconclusive, TDP1 cell CPT inconclusive
COc1ccc(-c2cc(C(=O)N3CCN(c4ccccc4F)CC3)c3ccccc3n2)c(OC)c1	TGFb SMAD3 inh inconclusive, DT40 TDP1 no CPT 18µM, TDP1 cell CPT inconclusive
Cc1ccc(NC(=O)CCc2ccccc2)cc1S(=O)(=O)N1CCOCC1	DT40 TDP1 no CPT inconclusive
COCCn1c(SCC(=O)NC(=O)NCc2ccccc2)nc2ccccc2c1=O	none
CCOc1ccc(NC(=O)CSc2nc3c(oc4ccccc43)c(=O)n2CCOC)cc1	none (no result: S-ASM inh, IL-1B inflam inh)
CCCCCCC(=O)N(O)C1CC(=O)N(c2ccc(F)cc2)C1=O (stereo not given)	TGFb SMAD3 inh 18µM, DT40 TDP1 no CPT 2.9µM, TDP1 cell CPT 1.6µM, IL-1B inflam inh -88
CCC1CCCCN1C(=O)CSc1nc2c([nH]c3ccccc32)c(=O)n1C (stereo not given)	DT40 TDP1 no CPT 21µM, TDP1 cell CPT 18µM
CC(=NNC(=O)c1ccncc1)c1ccc(O)cc1O	DT40 TDP1 no CPT 7.3µM, TDP1 cell CPT inconclusive
CC(=O)N=c1c(C#N)cc2c(=O)n3cccc(C)c3nc2n1CCCOC(C)C	none
Cc1ccc(CN2CCc3nnc(C(NC(=O)c4ccoc4)C(C)C)n3CC2)cc1C (stereo not given)	none (no result: TGFb SMAD3 inh, S-ASM inh, HepG2 tox, IL-1B inflam inh)
Cc1cccc(OCc2nc3ccccc3c(=O)n2N)c1	TGFb SMAD3 inh inconclusive, DT40 TDP1 no CPT 29.1µM, TDP1 cell CPT inconclusive
O=S(=O)(Nc1cccnc1)c1ccc(Br)c2ccccc12	TGFb SMAD3 inh inconclusive
Cc1ccc2nc(Cl)c3cc(C(=O)NCCCN4CCCC4)sc3c2c1	TGFb SMAD3 inh inconclusive, DT40 TDP1 no CPT 5.8µM, TDP1 cell CPT 5.8µM
CN(C)/N=C/c1ccc(Sc2ccc([N+](=O)[O-])cc2[N+](=O)[O-])o1	DT40 TDP1 no CPT 23µM, TDP1 cell CPT inconclusive
COc1ccc(-c2cc(C(=O)NCCCn3ccnc3)c3ccccc3n2)c(OC)c1	none
CC(=O)Nc1ccc(NC(=O)CSc2ncc(C(=O)Nc3ccc(F)cc3)c(=O)n2C)cc1	DT40 TDP1 no CPT 20.6µM, TDP1 cell CPT 18.4µM, IL-1B inflam inh -59.0
CCCCn1nc(C(=O)Nc2ccc3c(c2)OCCO3)c2ccccc2c1=O	DT40 TDP1 no CPT inconclusive, TDP1 cell CPT inconclusive (no result: IL-1B inflam inh)
COc1ccc(N2CCN(C(CNC(=O)C(=O)NCCc3c[nH]c4ccccc34)c3ccco3)CC2)cc1 (stereo not given)	DT40 TDP1 no CPT inconclusive, IL-1B inflam inh -51.7
Nc1nc(C23CC4CC(CC(C4)C2)C3)[nH]c(=O)n1	none
CC1CN(c2ncnc3c2c(-c2ccccc2)cn3-c2ccc(F)cc2)CC(C)O1 (stereo not given)	DT40 TDP1 no CPT 9.2µM, TDP1 cell CPT 16µM, IL-1B inflam inh inconclusive
CN(C)CCCN(C(=O)c1ccc(S(=O)(=O)N2CCOCC2)cc1)c1nc2ccc(F)cc2s1	none
Cc1cccc(CN2C(=O)c3ccccc3Sc3ccc(C(=O)NCc4cccs4)cc32)c1	none (no result: S-ASM inh, IL-1B inflam inh)
COc1ccc(OC)c(C(O)c2nc3ccccc3n2C(C)C)c1 (stereo not given)	none
OCCC1CN(Cc2nc(-c3ccc(F)cc3)cs2)CCN1CCc1ccccc1 (stereo not given)	DT40 TDP1 no CPT inconclusive, TDP1 cell CPT inconclusive
COc1cccc(NC(=O)CN(C)C(=O)c2cc(S(=O)(=O)N3CCCCCC3)ccc2OC)c1	none
Cc1ccccc1NC(=O)CC1SC(=O)N(c2ccccc2)C1=O (stereo not given)	DT40 TDP1 no CPT 4.61µM, TDP1 cell CPT 6.51µM
CN(C)c1ccc(-c2ccc([C@H]3[C@@H]4C=CCC[C@@]4(C)C(=O)N3Cc3ccccc3)c(F)c2)cc1	TGFb SMAD3 inh inconclusive, DT40 TDP1 no CPT 18µM, TDP1 cell CPT 23µM
Cc1c(NC(=O)/C(C#N)=C/c2ccc(-c3ccc(Cl)cc3)o2)c(=O)n(-c2ccccc2)n1C	TGFb SMAD3 inh inconclusive, DT40 TDP1 no CPT 15µM, TDP1 cell CPT 10µM, IL-1B inflam inh -62
CCOc1cc(C=O)cc(Br)c1OCC(N)=O	DT40 TDP1 no CPT 5.2µM, TDP1 cell CPT 5.8µM
CCCCN(C(=O)c1cccc(S(=O)(=O)N(C)c2ccc(C)cc2)c1)c1c(N)n(CC(C)C)c(=O)[nH]c1=O	none
Cn1c(=O)c2c(SCC(=O)N3CCN(c4ccccc4)CC3)nc(C3CC3)nc2n(C)c1=O	DT40 TDP1 no CPT 7.31µM, TDP1 cell CPT 13µM
N#CC(C#N)=C1CCCc2sccc21	TGFb SMAD3 inh inconclusive
C[C@@H]1CN([C@@H](C)CO)C(=O)CCCn2cc(nn2)CO[C@H]1CN(C)C(=O)c1ccc2ccn(C)c2c1	DT40 TDP1 no CPT inconclusive (no result: S-ASM inh)
Cc1cc(C)nc(Sc2ccc([N+](=O)[O-])cc2[N+](=O)[O-])n1	TGFb SMAD3 inh inconclusive, DT40 TDP1 no CPT 1µM, TDP1 cell CPT 1.3µM, IL-1B inflam inh -60
CCOc1ccc(N2C(=O)CC(Cc3ccc(Br)cc3)C2=O)cc1 (stereo not given)	none
CC(=NO)C1CCC2C3CCC4=CC(=NO)CCC4(C)C3C(=O)CC12C (stereo not given)	DT40 TDP1 no CPT 16µM, TDP1 cell CPT 13µM
CS(=O)(=O)Nc1cccc(NC(=O)C2Cc3c(-c4ccccc4)ccnc3O2)c1 (stereo not given)	DT40 TDP1 no CPT 7.3µM, TDP1 cell CPT 10µM (no result: S-ASM inh)
